Screening results deposited in PubChem by National Center for Advancing Translational Sciences (NCATS).
G9a inh: inhibitors of human histone lysine methyltransferase G9a; Potency, µM (titrated, usually from 102 µM), hits mostly inhibitors; Q96KQ7; 8.8% of 350,000 active; G9a H3K9 monomethylation, AlphaScreen, 2 h; also: nearly all actives have a fitted effect of over 75% in size
Target sequence (Q96KQ7 913-1193 limits assumed): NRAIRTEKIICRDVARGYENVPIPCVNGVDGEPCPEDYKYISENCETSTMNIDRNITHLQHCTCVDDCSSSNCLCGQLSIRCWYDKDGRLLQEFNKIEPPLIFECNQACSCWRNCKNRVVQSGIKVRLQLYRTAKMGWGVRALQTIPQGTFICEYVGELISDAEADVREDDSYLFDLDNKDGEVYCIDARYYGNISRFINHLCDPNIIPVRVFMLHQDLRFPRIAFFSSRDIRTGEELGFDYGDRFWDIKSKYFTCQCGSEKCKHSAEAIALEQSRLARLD
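Enzyme 20 nM + cpd, 15 min RT; add b-H3K9 pep 500 nM / SAM 20 uM; 2 h RT; anti-H3K9me1 Ab 0.5 ug/mL + SA donor / anti-rabbit acceptor beads 20 ug/mL each, 10 min; AlphaScreen read.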
Sfp PPTase inh: Sfp phosphopantetheinyl transferase inhibition; Potency, µM, hits mostly inhibitors; 3.5% of 310,000 active; Biochemical Sfp PPTase activity, qHTS;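 also: the enzyme is Sfp with the accession as filed and its product quenches rhodamine fluorescence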
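Fluorescence-quenching assay with 15 nM Sfp, 5 uM rhodamine-CoA and 12.5 uM BHQ-2-labelled ybbR peptide in pH 7.6 Hepes/MgCl2 buffer. Enzyme was pre-incubated with compound for 15 min at room temperature. Rate was taken from the 30-min fluorescence change (525/598 nm).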
BAZ2B inh: blocks human BAZ2B; Q9UIF8; AlphaScreen BAZ2B-H3K14Ac peptide displacement; Potency, µM (top dose mostly 114 µM), hits mostly inhibitors; 4.4% of 360,000 active; AID 504333; also: nearly all actives have a fitted effect of over 60% in size
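AlphaScreen luminescence quantifies BAZ2B engagement of H3K14Ac peptide; the protein and biotinylated peptide are both at 50 nM final, buffer PBS pH 7.4 with 0.01% Tween-20, all steps at room temperature.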
JMJD2A Tudor: inhibitors of human JMJD2A Tudor domain. AID 504339. Potency, µM (doses to about 114 µM), actives largely listed as inhibitors. 4.4% of 390,000 active. AlphaScreen JMJD2A-Tudor / H3K4me3 peptide binding; also: nearly all actives have a fitted effect of over 50% in size
HP1b chromo inh: inhibitors of HP1-beta chromodomain binding to methylated histone tails. AID 540317. P83916. AlphaScreen HP1-beta / biotin-H3K9me3 peptide binding. Potency, µM (series often up to 114 µM), hits mostly inhibitors. 0.56% of 390,000 active; also: nearly all actives have a fitted effect of over 70% in size
Target sequence (P83916 whole entry, looked up): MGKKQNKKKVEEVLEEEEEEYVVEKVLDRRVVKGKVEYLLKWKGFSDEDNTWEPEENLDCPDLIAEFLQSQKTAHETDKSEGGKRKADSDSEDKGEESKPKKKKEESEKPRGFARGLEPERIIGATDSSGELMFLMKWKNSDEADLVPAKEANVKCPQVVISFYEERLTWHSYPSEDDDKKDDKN
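Compound inhibition of the preformed complex between 50 nM HP1-beta and 50 nM biotinylated H3K9me3 peptide was read by AlphaScreen. Buffer was PBS pH 7.4 with 0.01% Tween-20. Incubations ran 30 min at room temperature, with 10 ug/mL donor/acceptor beads.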
Numbers stand for hits; - = inactive; ? = inconclusive; . = no result given; ! = a repeat was not active; [ ] = dose if it differs, or a comment. This is a sample that favours compounds with a hit; in the whole collection about 12% have one here. Calls follow the shape of the dose curve; as a rule, active = well fitted curve in the direction sought with a large enough effect; inconclusive = small, poorly fitted or top-dose-only effect, or another doubt; inactive = no such curve, though single readings can be large; an effect the other way counts as inactive or inconclusive.

SMILES	G9a inh	Sfp PPTase inh	BAZ2B inh	JMJD2A Tudor	HP1b chromo inh
Cc1cc(C=C2C(=O)N(C)C(=S)N(C)C2=O)c(C)n1-c1cccnc1	8.91µM	-	44.7µM	-	-
CSc1ccc(CN2CCN(C(=O)COc3ccc(C)cc3)CC2)cc1	10µM	-	56.2µM	8.91µM	?
COC(=O)C1=C(c2ccc(F)cc2OCc2ccccc2)C[C@@H]2CC[C@H]1N2C(=O)NCc1cccc(F)c1	-[0.501 µM]	.	-	?	-
CC1(C)OC(c2ccccc2)=C/C(=C/C=C2C(=O)NC(=S)NC2=O)O1	10µM	40µM	10µM	?	11µM
C[C@]12CCC(=O)C(O)=C1CC[C@@H]1[C@H]3CCC(=O)[C@@]3(C)CC[C@@H]12	-[2.33 µM]	-	.	.	.
CCCCN1C(=O)/C(=C/C=C/c2ccco2)C(=O)NC1=S	7.9µM	28µM	35µM	22µM	35µM
O=C(COc1ccc(Br)cc1)N1CCN(Cc2ccc3c(c2)OCO3)CC1	.	?	50.1µM	8.91µM	?
C[n+]1cccc(C(=O)N/N=C/c2ccc3c(c2)OCO3)c1	?	-	50µM	-	-
OCCCc1ccc(O)c(O)c1	-	50µM	-	40µM	?
COc1ccccc1OCC(=O)N1CCCC(N2CCN(c3ccc(F)cc3)CC2)C1 (centres undefined)	-	-	-	-	-
CC(Cc1ccccc1)NC(=O)/C=C/C(=O)O (centres undefined)	-	-	-	-	-
COc1ccc(NC(=O)c2ccco2)cc1NC(=O)COc1cccc(C)c1C	-	.	-	-	?
CC/C(=N\Nc1ccccc1)c1c(O)[nH]c(=O)[nH]c1=O	45µM	-	-	-	-
O=C1c2ccccc2-c2cccc3cccc1c23	-[2.33 µM]	-	.	56µM	-
CC[C@H]1CN2CC[C@@]3(C(=O)Nc4ccccc43)[C@@H]2C[C@@H]1/C(=C\OC)C(=O)OC	.	.	.	-	-
C[N+]12CCC(CC1)C(C(O)(c1cccc(Cl)c1)c1cccc(Cl)c1)C2 (centres undefined)	.	-	?	-	-
O=C1NC(=S)NC(=O)C12C(c1ccccc1)NC(=S)NC2c1ccccc1 (centres undefined)	?	?	-	-	-
O=c1c2ccccc2nc(CSc2ncnc3nc[nH]c23)n1-c1ccccc1	?	50µM	-	32µM	-
C[C@]12C=CC(=O)C=C1C=C[C@@H]1C2CC[C@]2(C)C(=O)CCC12 (some centres undefined)	-	-	-	-	-
CC(=O)OC1CCC2(C)C(CCC3C2CC(=O)C2(C)C3CC(N3CC3)C2C(C)=O)C1 (centres undefined)	.	.	.	-	-
O=C(N/N=C/c1c(O)n(Cc2ccco2)c(=O)[nH]c1=O)c1ccccc1O	?	-	?	79µM	-
CCOc1ccccc1N=C1SCCCN1C	5µM	-	-	79µM	-
COc1cccc(N2C(=O)NC(=O)/C(=C/c3ccc4c5c(cccc35)CC4)C2=O)c1	10µM	56µM	50µM	.	.
O=C(CSC1c2ccccc2-c2ccccc21)N/N=C/c1ccccc1O	-	-	-	-	-
c1ccc(C2CC3CC4(CCCC4)N2O3)cc1 (centres undefined)	-	-	-	-	-
SMILES	G9a inh	Sfp PPTase inh	BAZ2B inh	JMJD2A Tudor	HP1b chromo inh
CC1=CC(=O)NP(=O)(Oc2ccc3ccccc3c2)N1 (centres undefined)	3.55µM	7.94µM	.	44.7µM	14.1µM
N/C(=N\N=C/c1ccc(-c2ccc(O)c(C(=O)O)c2)o1)N[N+](=O)[O-]	25.1µM	50.1µM	25.1µM	11.2µM	15.8µM
C/C=C(\C)CN1CCN(c2ccccc2F)CC1	?	-	?	3.2µM	?
CC(=O)O[C@@H]1C[C@@]2(C)C(c3ccoc3)C[C@H]3O[C@]32[C@]2(C)C(=O)C(O)=C3C(C)(C)C(=O)C=C[C@]3(C)C12 (some centres undefined)	.	-	.	.	.
Cc1ccc(-c2nc3ccccc3c(=O)n2-c2nccs2)cc1	-	-	-	-	-
CC1(C)CC(=O)C2=C(C1)OC(N)=C([N+](=O)[O-])C2c1ccc(C#N)s1 (centres undefined)	-[12.7 µM]	35.5µM	?	-	-
CCC(=NC(C)c1ccccc1)c1c(O)[nH]c(=O)[nH]c1=O (centres undefined)	.	-	-	-	-
COc1ccccc1-c1n[nH]c(=S)n1Cc1ccco1	3.5µM	20µM	?	.	.
COc1ccc2[nH]cc(C(=O)CN(C)C)c2c1	.	.	.	-	-
CCCCCCNC(=O)N[C@@H](Cc1ccc(O)cc1)C(=O)NCCC[C@H]1CN2C(=NC[C@H]2C)N1CC1CCC1	?	-	-	-	-
CCN(C(=O)COC(=O)c1cc(C)n(C2CC2)c1C)c1ccccc1	-[2.33 µM]	.	?	-	-
COc1ccccc1NC(=O)COC(=O)c1cn(C)c2ccccc12	-[2.33 µM]	.	-	-	-
Cc1ccc(-n2nc(C)c(C3C(C#N)=C(N)Oc4c3c(=O)oc3ccccc43)c2Cl)cc1 (centres undefined)	-	-	-	.	.
CC1OC(OC2C(O)CC(OC3C(O)CC(OC4CCC5(C)C(CCC6C5CCC5(C)C(C7=CC(=O)OC7)C(O)CC65O)C4)OC3C)OC2C)CC(O)C1O (centres undefined)	.	.	.	-	-
COc1cccc(/C=C/c2nc3ccccc3c(=O)n2-c2ccc(Cl)cc2)c1OC	-	.	-	-	-
N#CC1(c2ccccc2)CCN(C2CC(=O)N(c3ccc4c(c3)OCO4)C2=O)CC1 (centres undefined)	22µM	?	-	-	-
COC(=O)C1=C(c2ccc(OCc3ccccc3)cc2)C[C@@H]2CC[C@H]1N2C(=O)NCc1ccc(OC)c(OC)c1	-[0.501 µM]	.	-	-	-
Cn1cnc([N+](=O)[O-])c1Sc1ccc([N+](=O)[O-])cc1	.	56µM	-	-	-
CC1CN=C(Nc2ccc(N(C)C)cc2)S1 (centres undefined)	35µM	-	?	40µM	-
CC/C(=N\Nc1cccc2ccccc12)c1c(O)[nH]c(=O)[nH]c1=O	1.6µM	?	?	79µM	-
CCOC(=O)C1CCN(C(C)C(=O)c2c(C)[nH]c3cc(C)ccc23)CC1 (centres undefined)	-	-	-	-	-
O=C(NCCCCc1ccccc1)c1ccccc1Br	.	.	.	-	-
CC/C(=N\NC(N)=O)c1c(O)[nH]c(=O)[nH]c1=O	?	?	-	-	-
CC/C(=N\Nc1ccccc1)c1c(O)n(-c2ccc(OC)cc2)c(=O)[nH]c1=O	40µM	?	-	-	-
COc1ccccc1N=Nc1ccc(N)c(C)c1	-[2.33 µM]	-	35µM	45µM	?
SMILES	G9a inh	Sfp PPTase inh	BAZ2B inh	JMJD2A Tudor	HP1b chromo inh
CC(N)[C@H](O)c1ccc(O)c(O)c1 (some centres undefined)	14µM	.	.	14µM	.
CCOc1ccc(Cl)cc1CNCCc1ccccc1F	-	?	-	-	-
Cc1c2ccncc2c(C)c2c1[nH]c1ccccc12	21µM!	22µM	56µM	-	-
COc1c2c(c(CC=C(C)C)c3oc(=O)c(-c4ccc(O)cc4)c(O)c13)OC(C)(C)C=C2	.	-	.	.	.
CCCCC(=O)N/N=C/c1c(O)n(CCCC)c(=S)[nH]c1=O	-	-	71µM	-	-
Cc1cc(C)c(-n2c(O)c(/C=N/NC(=O)c3ccncc3)c(=O)[nH]c2=O)c(C)c1	-	-	-	?	-
O=[N+]([O-])c1ccc(N2CCCC(C(F)(F)F)C2)c2ccncc12 (centres undefined)	50µM	-	?	?	?
c1ccc2c(N3CCNCC3)cccc2c1	17µM!	-	.	-	-
CC(=O)c1ccc2c(c1)OCO2	-	-	-	-	-
N=C1/C(=C\c2ccc(OC(=O)c3ccccc3Cl)cc2)C(=O)N=C2SC(N3CCOCC3)=NN12	-	-	45µM	50µM	-
